Several values for one entry are separate records, joined by “and”; a condition that tells them apart may be missing. Equal values may be shown once. The panel holds about 83,000 compounds, 20% with a hit somewhere; the sample as a whole holds those more often.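 Single-concentration screen, 48 h exposure, 96-well plates. Endpoint: percent growth. Below 10 = active.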 Activity calls are given as the source filed them. Where a SMILES comes first, the peptide text is derived from it.
What follows are compounds tested on OVCAR-4 ovarian (assay: NCI-60 one-dose screen, 48 h (100 = growth as untreated, 0 = no growth, -100 = all killed)). Settings: 10 µM unless noted.
Method: Growth inhibition of the OVCAR-4 human tumor cell line is measured as a screen for anti-cancer activity. Cells are grown in 96 well plates and exposed to the test compound for 48 hours. Compounds are tested at a single concentration, which is 10^-5 M for most compounds. The reported endpoint is percent growth (GI% or GIPRCNT), where numbers from 0 - 100% represent growth inhibition, and numbers from -100% - 0 represent cell death. For example, a value of 40 represents 60% growth inhibition. A value of 0 means no net growth occurred over the course of the experiment. A value of -40 indicates 40% of cells at the beginning of the experiment died by the end of the experiment. A value of -100 means all cells are dead at the end of the experiment.
NCI-60 Human Tumor Cell Lines Screen was performed using the standard one-dose NCI protocol, which is described in more detail at https://dtp.cancer.gov/discovery_development/nci-60/default.htm.
Compounds with GIPRCNT values below 10 were considered active. Activity score was based on GIPRCNT using the following formula: […]
Score is 0 for GIPRCNT values of 100 or above, 50 for GIPRCNT values of 0, and 100 for GIPRCNT values of -100.
`O=C(O)CCCl` was tested, and the growth was 98.8% (inactive).
With `O=C(Cc1ccccc1)c1ccc(O)c(Cl)c1` the growth was 63.5% (inactive).
For `CCc1cc(C)cc(O)c1`, the growth was 112% (inactive).
With `CC1CCC2(OC1)OC1CC3C4CC=C5CC(O)CCC5(C)C4CCC3(C)C1C2C` (stereo not given) the growth was 95.7% (inactive).
`O=C(O)/C=C\C(=O)Nc1cccc2ccccc12` was tested, and the growth was 92.2% (inactive) and 115% (inactive).
`Cc1ccc(=O)[nH]n1` was tested, and the growth was 112% (inactive) and 122% (inactive).
In the case of `N#CC(C#N)N=Nc1cc(Cl)ccc1Cl`, the growth was 98.9% (inactive).
In the case of `CCCCNc1ccc(Nc2ccccc2)cc1`, the growth was 39% (inactive).
With `CC1CCC2(C(=O)O)CCC3(C)C(=CCC4C5(C)CCC(O)C(C)(C)C5CCC43C)C2C1C` (stereo not given) the growth was 59.3% (inactive) and 84.2% (inactive).
In the case of `Nc1ncnc2c1ncn2C1OC(COP(=O)(O)O)C(O)C1O` (stereo not given), the growth was 126% (inactive).
In the case of `CC(C)(O)C(=O)O`, the growth was 105% (inactive).
`CC(=O)Nc1ccc(S(N)(=O)=O)cc1` was tested, and the growth was 99.4% (inactive) and 105% (inactive).
For `O=C(/C=C/c1ccccc1)c1ccccc1`, the growth was 95.3% (inactive).
For `COc1cc(C(O)C2C(=O)OCC2C2(c3ccc4c(c3)OCO4)SCCCS2)cc(OC)c1OC` (stereo not given), the growth was 103% (inactive).
With `CC1=C/C(O)CC(=O)Cc2nc(co2)C(=O)N2CCC=C2C(=O)OC(C(C)C)C(C)/C=C\C(=O)NC/C=C\1` (stereo not given) the growth was 78.5% (inactive).
With `CC1(C)COC(=S)N1` the growth was 102% (inactive).
In the case of `OC1COC(OCc2ccccc2)C(O)C1O` (stereo not given), the growth was 88.5% (inactive).
With `Nc1cc(N)c(N)cc1N` the growth was 25.3% (inactive).
For `c1ccc(CNCCNCc2ccccc2)cc1`, the growth was 103% (inactive).
In the case of `CCCCCCCCCCCCCCCCC(C(=O)O)C(O)(CC(=O)O)C(=O)O` (stereo not given), the growth was 108% (inactive) and 21.3% (inactive).
For `CC[C@H](CC[C@@H](C)[C@H]1CC[C@H]2[C@@H]3CC=C4C[C@@H](O)CC[C@]4(C)[C@H]3CC[C@]12C)C(C)C`, the growth was 97.6% (inactive) and 114% (inactive).
For `CC(C)NC(=O)N/C=C(\C#N)C(N)=O`, the growth was 105% (inactive).
`CCCCCCCCCCCCCCCc1ccc(N)c(OC2OC(CO)C(O)C(O)C2O)c1` (stereo not given) was tested, and the growth was 85.2% (inactive).
`COc1ccc(N/C=C/C2=[N+](C)c3ccccc3C2(C)C)c(OC)c1` was tested, and the growth was 91.7% (inactive).
`NC1CCC(C(=O)O)CC1` (stereo not given) was tested, and the growth was 107% (inactive) and 103% (inactive).
With `O=[N+]([O-])c1cccc(SSc2cccc([N+](=O)[O-])c2)c1` the growth was 105% (inactive).
In the case of `O=C1c2c(O)ccc(O)c2C(=O)c2c(NCCNCCO)ccc(NCCNCCO)c21`, the growth was -39.7% (active).
With `ClCCOCCOc1ccc(C2CCCCC2)cc1` the growth was 97.7% (inactive).
`CCOC(=O)c1c(C)cc(=O)oc1C` was tested, and the growth was 108% (inactive).
For `C/C(=C\c1ccccc1)c1ccccn1`, the growth was 106% (inactive).
For `O=c1[nH]cnc2c1ncn2C1OC(CO)C(O)C1O` (stereo not given), the growth was 126% (inactive) and 118% (inactive) and 117% (inactive).
`COc1ccc(C(=O)CC(c2ccccc2)C(C#N)c2ccccc2)cc1` (stereo not given) was tested, and the growth was 88.8% (inactive).
With `CCCCOc1ccc(Nc2cc(Cl)ccc2C(=O)O)cn1` the growth was 92.4% (inactive).
`Fc1ccc([I+]c2ccc(F)cc2)cc1` was tested, and the growth was 52.1% (inactive).
`CC(C)NCC(O)c1ccc(O)c(O)c1` (stereo not given) was tested, and the growth was 107% (inactive) and 110% (inactive) and 97.1% (inactive).
With `CCCCCCCCCCNC(=O)CI` the growth was -44.1% (active).
With `O=C1OC(c2ccccc2)=N/C1=C\c1ccccc1` the growth was 113% (inactive).
With `NC(Cc1ccccc1)C(=O)NC(Cc1ccccc1)C(=O)O` (stereo not drawn) (H-Phe-Phe-OH; configuration not given here) the growth was 102% (inactive) and 100% (inactive).
`CN(C)CC1CCCCCC(CN(C)C)C1=O` (stereo not given) was tested, and the growth was 79% (inactive).
For `CC(=O)OC(C)C(=O)NCC(C)O` (stereo not given), the growth was 100% (inactive).
